IDE exosite FP: exo-site inhibitors of human IDE, primary screen, biochemical, fluorescence anisotropy, probe displacement | Insulin-degrading enzyme (Homo sapiens), P14735 | purified IDE, FL-6b probe fluorescence polarization; stronger effect = lower value | z-score at 20 µM | hit rate 6.3% among 17,000 | AID 1259349, 2017;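 active means z-score of -3 or lower, meaning strong loss of probe binding signal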;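 further: His-tagged human IDE residues 42-1019 made in E. coli with 30 nM FL-6b probe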
Target sequence (P14735 42-1019 limits assumed): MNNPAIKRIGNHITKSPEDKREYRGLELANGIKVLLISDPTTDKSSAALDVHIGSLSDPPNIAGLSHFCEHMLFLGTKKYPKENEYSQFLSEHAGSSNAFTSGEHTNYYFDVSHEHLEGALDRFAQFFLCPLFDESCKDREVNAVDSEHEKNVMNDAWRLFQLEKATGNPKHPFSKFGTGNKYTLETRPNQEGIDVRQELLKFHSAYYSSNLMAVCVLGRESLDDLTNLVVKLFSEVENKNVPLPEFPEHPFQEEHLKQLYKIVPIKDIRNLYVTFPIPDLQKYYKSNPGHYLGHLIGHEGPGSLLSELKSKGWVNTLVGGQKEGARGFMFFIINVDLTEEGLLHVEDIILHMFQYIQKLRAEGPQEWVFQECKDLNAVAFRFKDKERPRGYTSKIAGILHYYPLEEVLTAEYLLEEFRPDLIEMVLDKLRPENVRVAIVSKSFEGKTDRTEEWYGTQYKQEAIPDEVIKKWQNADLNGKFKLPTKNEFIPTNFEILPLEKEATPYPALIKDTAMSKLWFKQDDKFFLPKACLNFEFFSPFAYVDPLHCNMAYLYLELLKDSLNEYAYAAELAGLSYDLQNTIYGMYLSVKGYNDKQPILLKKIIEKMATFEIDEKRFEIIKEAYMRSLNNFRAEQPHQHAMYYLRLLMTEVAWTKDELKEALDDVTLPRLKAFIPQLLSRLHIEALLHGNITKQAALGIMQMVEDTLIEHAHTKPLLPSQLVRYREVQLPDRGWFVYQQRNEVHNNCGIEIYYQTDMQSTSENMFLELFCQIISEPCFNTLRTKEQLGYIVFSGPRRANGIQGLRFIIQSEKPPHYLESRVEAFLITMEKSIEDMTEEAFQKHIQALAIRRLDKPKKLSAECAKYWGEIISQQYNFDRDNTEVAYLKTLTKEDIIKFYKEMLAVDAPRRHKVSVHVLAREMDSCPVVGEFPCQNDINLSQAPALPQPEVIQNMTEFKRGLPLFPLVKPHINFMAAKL
An asterisk follows results filed as active; ! = a repeat was not active. The sample as a whole holds a higher share of hits than the screen did.

SMILES	IDE exosite FP
CCN(C[C@H]1[C@H](c2ccccc2)[C@@H](CO)N1C(C)=O)C(=O)c1ccccn1	2.9
CC(C)c1cn(CC[C@H]2CC[C@H](NS(=O)(=O)c3ccc(F)cc3)[C@@H](CO)O2)nn1	1.5
C/C=C/c1ccc([C@H]2[C@@H](CO)N(Cc3ccc(F)cc3)[C@H]2CNC(C)=O)cc1	4.3
COc1ccccc1NC(=O)N1CCCCN2[C@H](C1)[C@@H](c1ccc(C#Cc3ccccc3)cc1)[C@@H]2CO	2.6
CCCNC(=O)N1CC(=O)N2[C@@H](CO)[C@@H](c3ccc(C#Cc4cccc(OC)c4)cc3)[C@@H]2C1	-1.3
CS(=O)(=O)N1CC(=O)N2[C@H](CO)[C@@H](c3ccc(C#Cc4ccc(F)cc4)cc3)[C@H]2C1	0.85
N#C[C@@H]1[C@H](c2ccccc2)[C@H](CO)N1S(=O)(=O)c1ccc(-c2ccccc2)cc1	4.3
COCC(=O)Nc1ccc2c(c1)[C@H]1C[C@H](CC(=O)N3CCOCC3)O[C@H](CO)[C@H]1O2	-0.6
Cc1cccc(-c2ccc([C@@H]3[C@H]4CN(C(=O)NC5CCCCC5)CC(=O)N4[C@H]3CO)cc2)c1	-16*
N#C[C@@H]1[C@@H](c2ccc(C3=CCCCC3)cc2)[C@H](CO)N1S(=O)(=O)c1ccccc1	0.44
COc1cccc(-c2ccccc2[C@H]2[C@@H](C#N)N(C(=O)c3ccccn3)[C@@H]2CO)c1	-0.39
O=C(Nc1cccc(F)c1)N1CC(=O)N2[C@H](CO)[C@H](c3ccc(-c4cccc(F)c4)cc3)[C@@H]2C1	0.94
O=C(C1CCCCC1)N1CC(=O)N2[C@@H](CO)[C@@H](c3ccc(-c4ccccc4F)cc3)[C@@H]2C1	-1.4
CCC(=O)N1CC(=O)N2[C@H](CO)[C@@H](c3ccc(C#Cc4cccc(F)c4)cc3)[C@H]2C1	2.6
N#Cc1ccc(-c2ccc(C3[C@@H]4CN(C(=O)c5ccncc5)C[C@H]3N4)cc2)cc1 (stereo partly specified)	-0.56
CC(=O)N1[C@H](CO)[C@@H]2c3ccccc3N(C(=O)c3ccc(F)cc3)C[C@@H]21	-0.32
COc1cccc(-c2ccc([C@H]3[C@@H](CO)N4C(=O)CN(C(=O)CN5CCOCC5)C[C@@H]34)cc2)c1	-3.5*
COc1ccc(-c2ccc([C@H]3[C@H](C#N)N(C(=O)C4CC4)[C@H]3CO)cc2)cc1	-0.56
CCC(=O)N1CC(=O)N2[C@H](CO)[C@@H](c3ccc(C#Cc4cccnc4)cc3)[C@@H]2C1	-0.31
Cc1ccc(-c2ccc([C@@H]3[C@@H](CO)N4CCCCN(Cc5cncnc5)C[C@@H]34)cc2)cc1	-0.54
CC=Cc1ccc2n(c1=O)C[C@H]1[C@H](CO)[C@@H](C(=O)NCc3cccc(OC)c3)N[C@@H]21 (mixture of isomers)	0.2
O=S(=O)(c1ccc(-c2ccccc2)cc1)N1C[C@@H]2N[C@H](C1)C2c1ccc(-c2ccncc2)cc1 (stereo partly specified)	1.1
CN(C)CC(=O)N1CCCCN2[C@H](CO)[C@H](c3ccc(/C=C/c4ccccc4)cc3)[C@H]2C1	-11*
COc1ccc(-c2ccc([C@@H]3[C@@H](C#N)N(C(=O)C4CCCC4)[C@H]3CO)cc2)cc1	0.9
COc1ccc2c3c([nH]c2c1)[C@H](CO)N(C(=O)NC(C)C)CC31CCN(C(=O)c2cnccn2)CC1	-0.52
SMILES	IDE exosite FP
CS(=O)(=O)N1[C@H](C#N)[C@@H](c2ccc(-c3ccccc3F)cc2)[C@@H]1CO	-3*
CN(C)CC#Cc1ccc([C@H]2[C@H](CO)N3CCCCN(C(=O)C4CCC4)C[C@@H]23)cc1	2.3
CCCC#Cc1cnc2c(c1)C(=O)N([C@H](C)CO)C[C@H](C)[C@H](CN(C)C(=O)Nc1cc(F)ccc1F)O2	-0.071
O=C(c1cccc(F)c1)N1CCCCN2[C@@H](CO)[C@H](c3ccc(C#CC4(O)CCCC4)cc3)[C@@H]2C1	-1
COc1ccc(CN(C)C[C@@H]2OCCCC[C@H](C)Oc3ccc(NC(=O)C4CCCCC4)cc3C(=O)N([C@H](C)CO)C[C@@H]2C)cc1	0.64
C/C=C/c1ccc([C@@H]2[C@@H](CO)N3C(=O)CN(Cc4ccc(C)cc4)C[C@H]23)cc1	5
C/C=C/c1ccc([C@H]2[C@@H](CO)N3C(=O)CN(Cc4ccc(C)cc4)C[C@@H]23)cc1	0.047
CCC(=O)N1C[C@@H](O)COC[C@@H]2O[C@H](CC(=O)NC)CC[C@H]21	0.27
COc1ccc(C#Cc2ccc([C@@H]3[C@H](CO)N4CCCCN(C)C[C@@H]34)cc2)cc1	-0.084
CCN(C[C@@H]1[C@H](c2ccccc2)[C@H](CO)N1C(C)=O)C(=O)c1ccccn1	2.3
O=C(c1cccc(F)c1)N1CCCCN2[C@H](C1)[C@H](c1ccc(/C=C/c3ccccc3)cc1)[C@@H]2CO	0.48
COc1ccccc1NC(=O)N1CCCCN2[C@@H](CO)[C@H](c3ccc(-c4cccc(C)c4)cc3)[C@@H]2C1	-2.8
C/C=C/c1ccc([C@@H]2[C@H](CO)N3C(=O)CN(Cc4ccc(C(=O)OC)cc4)C[C@@H]23)cc1	0.3
CCCC#Cc1ccc([C@@H]2[C@H](CO)N3CCCCN(C(=O)NC4CCCC4)C[C@@H]23)cc1	-5.2*
CS(=O)(=O)N1CC(=O)N2[C@H](C1)[C@@H](c1ccc(C#CC3CCCC3)cc1)[C@@H]2CO	2.4
O=C(NC1CCCC1)N1CC(=O)N2[C@H](CO)[C@@H](c3ccc(/C=C/c4ccccc4)cc3)[C@H]2C1	-9.5*
Cc1ccccc1-c1ccc([C@@H]2[C@H]3CN(S(C)(=O)=O)CCCCN3[C@H]2CO)cc1	-5.2*
C[C@H]1CCCCO[C@@H](CN(C)CC2CC2)[C@@H](C)CN([C@@H](C)CO)C(=O)c2cc(NC(=O)c3ccccc3)ccc2O1	-1
Cc1ccccc1S(=O)(=O)Nc1ccc2c(c1)C(=O)N(C)[C@H]1CC[C@H](CC(=O)O)O[C@@H]1CO2	-1.1
N#C[C@@H]1[C@@H](c2ccc(-c3ccccc3F)cc2)[C@H](CO)N1C(=O)C1CCC1	2.1
COc1ccc(-c2ccc([C@@H]3[C@H]4CN(C(=O)NC(C)C)CCCCN4[C@H]3CO)cc2)cc1	-6.6*
O=C(C1CCOCC1)N1CC(=O)N2[C@H](CO)[C@@H](c3ccc(C#CC4CC4)cc3)[C@@H]2C1	-0.18
CO[C@@H]1CN(C)C(=O)c2cc(NC(=O)CC(F)(F)F)ccc2OC[C@H](C)N(CC2CC2)C[C@H]1C	-0.86
COc1ccc(C#Cc2ccc([C@H]3[C@H]4CN(C(=O)C5CCOCC5)CC(=O)N4[C@H]3CO)cc2)cc1	-0.065
CCC(=O)N1CC(=O)N2[C@H](C1)[C@H](c1ccc(C#CC3CCCCC3)cc1)[C@@H]2CO	0.72
SMILES	IDE exosite FP
O=C(C1CCOCC1)N1CC(=O)N2[C@@H](CO)[C@@H](c3ccc(C#CC4CCCCC4)cc3)[C@@H]2C1	0.43
COc1ccc(S(=O)(=O)N2[C@@H]3CNC[C@H]2C3c2ccc(-c3ccncc3)cc2)cc1 (stereo partly specified)	3.1
OC[C@@H]1[C@@H](c2ccc(/C=C/c3ccccc3)cc2)[C@@H]2CN(Cc3ccncc3)CCCCN12	-5*
COCC#Cc1ccc([C@H]2[C@@H](CO)N3CCCCN(C(=O)Nc4cc(F)ccc4F)C[C@H]23)cc1	-0.3
CN1C[C@@H]2[C@H](c3ccccc31)[C@H](CO)N2Cc1ccccc1Cl	-0.093
CN1C(=O)c2cc(NC(=O)c3cccc(F)c3)ccc2OC[C@H]2O[C@H](CC(=O)NCC3CCCCC3)CC[C@@H]21	-1.7
O=C(Nc1ccccc1F)N1C[C@H]2[C@@H](c3ccccc31)[C@H](CO)N2C(=O)Cc1cccnc1	-0.85
